Measurements taken from PubChem BioAssay (Tox21).
Inconclusive results are not listed. Active and inactive are the calls of the source. Unless noted, the call rests on the fitted dose curve; in most records, active means well fitted curve in the direction sought with a large enough effect in the repeat runs; inconclusive means weak or mixed curves; inactive means no such curve, though single readings can be large; an effect the other way counts as inactive or inconclusive.

Assays:
[1] = qHTS assay to identify aromatase inhibitors - cell viability counter screen (AID 743084);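 further: cells stimulated with testosterone during compound exposure; nearly all actives have a fitted effect of over 55% in size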
[2] = target: Aryl hydrocarbon receptor (Homo sapiens) (UniProt P35869); assay: qHTS assay to identify small molecule that activate the aryl hydrocarbon receptor (AhR) signaling pathway (AID 743085);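 further: HG2L7.5c1 human HepG2 liver cells with stably integrated DRE-driven firefly reporter; series mostly up to about 70 µM; nearly all actives have a fitted effect of over 15% in size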
Outline: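 Stably transfected human liver carcinoma cells (HG2L7.5c1; 20 DRE-firefly luciferase) were incubated 5 h, dosed, and kept 24 h at 37C. Agonism was scored from increased luciferase luminescence.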

[3] = qHTS assay to identify small molecule that activate the aryl hydrocarbon receptor (AhR) signaling pathway - cell viability counter screen (AID 743086);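 further: HepG2 liver cells carrying the AhR DRE luciferase reporter; series mostly up to about 70 µM; nearly all actives have a fitted effect of over 45% in size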
Outline: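 Cytotoxicity counter screen: CellTiter-Fluor signal (30 min, 37 C) in 4000 HepG2 cells/well carrying the DRE-luciferase reporter, following 24 h compound exposure at 37 C.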

[4] = target: Peroxisome proliferator-activated receptor gamma (Homo sapiens) (UniProt P37231); assay: qHTS assay to identify small molecule agonists of the peroxisome proliferator-activated receptor gamma (PPARg) signaling pathway (AID 743094; active means well fitted activation curve with a large enough effect in the signal ratio in the repeat runs, not every such curve was filed as active; the % refers to the signal ratio)
Outline: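 Beta-lactamase FRET fluorescence was the read-out after a 1 h room-temperature substrate step, following 17 h compound treatment at 37C of HEK293H cells expressing a UAS-driven bla reporter responsive to PPARg.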

[5] = target: Peroxisome proliferator-activated receptor gamma (Homo sapiens) (UniProt P37231); assay: qHTS assay to identify small molecule antagonists of the peroxisome proliferator-activated receptor gamma (PPARg) signaling pathway (AID 743191; calls by dose curve; further: series mostly up to about 63 µM; nearly all actives have a fitted effect of over 30% in size)
Outline: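 Beta-lactamase reporter under UAS control in HEK293H PPARg-bla cells; compound treatment 17 h at 37C. Read-out: fluorescence intensity after 1 h room-temperature incubation with LiveBLAzer B/G FRET substrate.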

[6] = qHTS assay to identify small molecule antagonists of the peroxisome proliferator-activated receptor gamma (PPARg) signaling pathway - cell viability counter screen (AID 743194); details: Potency: co-treated with 50 nM rosiglitazone; further: nearly all actives have a fitted effect of over 55% in size
Outline: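 Viability was measured as CellTiter-Glo luminescence in GeneBLAzer PPARg UAS-bla HEK293H cells. These cells had been exposed 17 h at 37 C to compounds together with rosiglitazone at 50 nM final, with the beta-lactamase readout taken in the same wells.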

[7] = qHTS assay for small molecule agonists of the antioxidant response element (ARE) signaling pathway (AID 743202; active means well fitted activation curve with a large enough effect in the signal ratio in the repeat runs, not every such curve was filed as active; the % refers to the signal ratio)
Outline: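 An ARE-responsive beta-lactamase gene stably integrated in HepG2 cells serves as reporter. After 5 h plating and 16 h compound incubation at 37 C, fluorescence of the B/G FRET substrate was measured.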

[8] = qHTS assay for small molecule agonists of the antioxidant response element (ARE) signaling pathway - cell viability counter screen (AID 743203; calls by dose curve; further: nearly all actives have a fitted effect of over 55% in size)
Outline: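 HepG2 cells carrying ARE-driven beta-lactamase; 2,000 cells/well; 5 hrs plating; compound pinned from DMSO; 16 hrs 37C/5% CO2; CellTiter-Glo added; 30 min RT; luminescence.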

[9] = qHTS assay for small molecule activators of the heat shock response signaling pathway - cell viability counter screen (AID 743209); further: nearly all actives have a fitted effect of over 50% in size
Outline: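 Luminescence from CellTiter-Glo, added after the beta-lactamase FRET read, gave the viability signal. Cells were HSE-bla HeLa treated with DMSO-dissolved compounds for 5 h at 37 C following overnight plating.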

[10] = qHTS assay for small molecule activators of the heat shock response signaling pathway (AID 743210; active means well fitted activation curve with a large enough effect in the signal ratio in the repeat runs, with a control signal flat, not every such curve was filed as active; the % refers to the signal ratio;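 further: HeLa cells with beta-lactamase reporter driven by heat shock elements; series mostly up to about 63 µM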)
Outline: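 In HSE-bla HeLa cells, 5 h compound incubation (37 C) precedes addition of LiveBLAzer B/G substrate; after 2.5 h at room temperature, fluorescence intensity indicates reporter induction.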

[11] = qHTS assay to identify small molecule agonists of the peroxisome proliferator-activated receptor delta (PPARd) signaling pathway - cell viability counter screen (AID 743211); further: nearly all actives have a fitted effect of over 55% in size
Outline: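 In the same wells used for beta-lactamase reporter measurement, cytotoxicity is scored by CellTiter-Glo. HEK293H PPARd-bla cells receive compound for 17 h at 37C following a 5 h settling period.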

[12] = qHTS assay to identify small molecule antagonists of the peroxisome proliferator-activated receptor delta (PPARd) signaling pathway - cell viability counter screen (AID 743213); further: nearly all actives have a fitted effect of over 50% in size
Outline: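 In this counter screen, HEK293H cells carrying a UAS-beta-lactamase reporter are co-treated with test compounds and 300 nM L165041 (final) for 17 h at 37 C; cell viability is quantified by CellTiter-Glo luminescence.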

[13] = qHTS assay to identify small molecule agonists of the farnesoid-X-receptor (FXR) signaling pathway - cell viability counter screen (AID 743218); further: nearly all actives have a fitted effect of over 45% in size
Outline: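 HEK 293T FXR-bla cells; 5 h pre-incubation, 16 h compound exposure at 37 C; LiveBLAzer substrate 2 h RT, then CellTiter-Glo 30 min RT, luminescence.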

[14] = qHTS assay to identify small molecule antagonists of the farnesoid-X-receptor (FXR) signaling pathway - cell viability counter screen (AID 743221; active means well fitted cell-killing curve with a large enough effect in the repeat runs, not every such curve was filed as active; further: nearly all actives have a fitted effect of over 50% in size)
Outline: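 Here viability was scored by luminescence after CellTiter-Glo addition to wells already read for beta-lactamase. Prior treatment: compound plus CDCA (50 uM final), 16 h, 37 C, HEK 293T FXR-bla cells.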

[15] = target: Vitamin D3 receptor (Homo sapiens) (UniProt P11473); assay: qHTS assay to identify small molecule antagonists of the vitamin D receptor (VDR) signaling pathway (AID 743223; active means well fitted inhibition curve with a large enough effect in the signal ratio in the repeat runs, not every such curve was filed as active; the % refers to the signal ratio)
Outline: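 Inhibition of agonist-driven VDR signalling is scored in VDR-bla cells: 3 nM final 1alpha,25-dihydroxyvitamin D3 plus compound, 16 h at 37C, then beta-lactamase detection by FRET substrate fluorescence after 2 h.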

[16] = target: Peroxisome proliferator-activated receptor delta (Homo sapiens) (UniProt Q03181); assay: qHTS assay to identify small molecule agonists of the peroxisome proliferator-activated receptor delta (PPARd) signaling pathway (AID 743212; calls by dose curve)
Outline: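 HEK293H UAS-bla reporter cells, human PPARd system; compounds delivered in DMSO after 5 h plating, then at 37 C. Beta-lactamase FRET read, 2 h RT substrate step.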

[17] = target: Bile acid receptor (Homo sapiens) (UniProt Q96RI1); assay: qHTS assay to identify small molecule antagonists of the farnesoid-X-receptor (FXR) signaling pathway (AID 743217; active means well fitted inhibition curve with a large enough effect in the signal ratio in the repeat runs, not every such curve was filed as active; the % refers to the signal ratio)
Outline: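 HEK 293T FXR-UAS-bla, 5000 cells/well; compound + CDCA 50 uM final; 16 h, 37 °C; B/G FRET substrate 2 h RT; fluorescence.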

[18] = target: Bile acid receptor (Homo sapiens) (UniProt Q96RI1); assay: qHTS assay to identify small molecule agonists of the farnesoid-X-receptor (FXR) signaling pathway (AID 743220; active means well fitted activation curve with a large enough effect in the signal ratio in the repeat runs, not every such curve was filed as active; the % refers to the signal ratio)
Outline: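 Beta-lactamase reporter under UAS control in GeneBLAzer FXR HEK 293T cells (5000/well) measured with LiveBLAzer FRET substrate after 2 h at room temperature. Compound exposure lasted 16 h at 37C.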

[19] = target: Vitamin D3 receptor (Homo sapiens) (UniProt P11473); assay: qHTS assay to identify small molecule agonists of the vitamin D receptor (VDR) signaling pathway (AID 743222; calls by dose curve)
Outline: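 VDR-bla cells, 2,000/well; 4 h preincubation 37C; cpd (DMSO) 16 h; LiveBLAzer B/G substrate 2 h RT; fluorescence intensity read.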

[20] = target: Peroxisome proliferator-activated receptor delta (Homo sapiens) (UniProt Q03181); assay: qHTS assay to identify small molecule antagonists of the peroxisome proliferator-activated receptor delta (PPARd) signaling pathway (AID 743215; active means well fitted inhibition curve with a large enough effect in the signal ratio in the repeat runs, not every such curve was filed as active; the % refers to the signal ratio;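 further: cells stimulated with agonist L165041 at 300 nM final during compound exposure; series mostly up to about 62 µM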)
Outline: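 Read-out is beta-lactamase FRET fluorescence, measured 2 h after substrate addition at room temperature. Beforehand, UAS-bla HEK293H cells carrying the PPARd reporter were exposed to compounds with L165041 at 300 nM final for 17 h at 37 C.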

Measured: Potency

Peroxisome proliferator-activated receptor delta (Homo sapiens), sequence (Q03181 whole entry, looked up): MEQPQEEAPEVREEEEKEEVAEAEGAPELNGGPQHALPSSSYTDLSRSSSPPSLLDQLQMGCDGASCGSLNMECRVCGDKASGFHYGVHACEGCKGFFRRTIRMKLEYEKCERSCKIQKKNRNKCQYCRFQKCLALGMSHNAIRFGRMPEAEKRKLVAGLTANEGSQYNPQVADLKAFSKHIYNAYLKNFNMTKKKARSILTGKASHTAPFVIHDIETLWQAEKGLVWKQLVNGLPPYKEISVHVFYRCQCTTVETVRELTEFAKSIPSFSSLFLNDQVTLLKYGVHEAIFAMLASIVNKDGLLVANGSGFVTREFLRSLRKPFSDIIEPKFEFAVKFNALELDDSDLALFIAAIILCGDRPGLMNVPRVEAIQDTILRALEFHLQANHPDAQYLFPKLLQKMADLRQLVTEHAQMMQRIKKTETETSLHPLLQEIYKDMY
Peroxisome proliferator-activated receptor gamma (Homo sapiens), sequence (P37231 whole entry, looked up): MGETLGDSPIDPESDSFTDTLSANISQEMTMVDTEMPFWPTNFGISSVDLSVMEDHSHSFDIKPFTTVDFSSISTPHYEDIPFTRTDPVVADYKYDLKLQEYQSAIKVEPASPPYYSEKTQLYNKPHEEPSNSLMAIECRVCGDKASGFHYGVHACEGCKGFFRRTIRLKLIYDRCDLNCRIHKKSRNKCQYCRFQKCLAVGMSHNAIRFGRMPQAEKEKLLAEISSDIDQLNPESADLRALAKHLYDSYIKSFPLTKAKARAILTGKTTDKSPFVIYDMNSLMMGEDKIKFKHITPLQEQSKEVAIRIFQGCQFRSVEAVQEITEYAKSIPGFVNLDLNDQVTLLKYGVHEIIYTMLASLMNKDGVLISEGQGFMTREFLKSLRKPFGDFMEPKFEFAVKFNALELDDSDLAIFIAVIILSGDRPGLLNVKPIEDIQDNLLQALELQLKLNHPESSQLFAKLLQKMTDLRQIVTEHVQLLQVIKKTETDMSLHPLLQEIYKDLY
Aryl hydrocarbon receptor (Homo sapiens), sequence (P35869 whole entry, looked up): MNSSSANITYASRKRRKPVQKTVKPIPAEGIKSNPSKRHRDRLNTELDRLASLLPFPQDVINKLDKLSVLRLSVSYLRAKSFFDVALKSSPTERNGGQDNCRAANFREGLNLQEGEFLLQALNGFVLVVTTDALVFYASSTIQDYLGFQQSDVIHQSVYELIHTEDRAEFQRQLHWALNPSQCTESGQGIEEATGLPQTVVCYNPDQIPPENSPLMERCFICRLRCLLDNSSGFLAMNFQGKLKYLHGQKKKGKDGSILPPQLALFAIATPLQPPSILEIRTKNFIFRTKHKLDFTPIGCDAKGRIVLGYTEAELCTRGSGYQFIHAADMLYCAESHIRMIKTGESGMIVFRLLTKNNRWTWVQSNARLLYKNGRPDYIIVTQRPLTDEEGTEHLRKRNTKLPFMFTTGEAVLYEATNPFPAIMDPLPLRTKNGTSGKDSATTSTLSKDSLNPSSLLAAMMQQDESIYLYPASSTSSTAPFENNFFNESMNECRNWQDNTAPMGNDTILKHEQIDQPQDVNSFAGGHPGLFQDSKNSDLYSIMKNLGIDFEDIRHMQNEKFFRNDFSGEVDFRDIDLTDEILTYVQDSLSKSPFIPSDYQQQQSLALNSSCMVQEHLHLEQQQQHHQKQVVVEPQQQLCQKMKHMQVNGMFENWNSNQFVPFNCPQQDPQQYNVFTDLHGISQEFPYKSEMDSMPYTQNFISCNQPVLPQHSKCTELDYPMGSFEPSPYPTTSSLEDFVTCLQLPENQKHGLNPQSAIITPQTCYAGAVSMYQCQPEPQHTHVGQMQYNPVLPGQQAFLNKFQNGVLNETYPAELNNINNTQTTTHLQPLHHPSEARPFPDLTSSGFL
Vitamin D3 receptor (Homo sapiens), sequence (P11473 whole entry, looked up): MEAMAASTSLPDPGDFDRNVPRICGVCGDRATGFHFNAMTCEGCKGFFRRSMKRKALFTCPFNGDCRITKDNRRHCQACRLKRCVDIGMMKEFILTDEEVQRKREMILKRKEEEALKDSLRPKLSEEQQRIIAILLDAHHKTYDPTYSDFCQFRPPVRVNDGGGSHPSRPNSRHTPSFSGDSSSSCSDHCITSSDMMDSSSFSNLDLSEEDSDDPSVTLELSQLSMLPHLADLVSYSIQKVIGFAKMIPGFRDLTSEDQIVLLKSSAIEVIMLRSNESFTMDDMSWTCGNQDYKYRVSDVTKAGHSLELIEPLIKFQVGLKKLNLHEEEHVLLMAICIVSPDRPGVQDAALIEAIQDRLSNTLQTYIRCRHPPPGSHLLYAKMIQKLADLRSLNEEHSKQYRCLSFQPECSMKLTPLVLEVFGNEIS
Bile acid receptor (Homo sapiens), sequence (Q96RI1 whole entry, looked up): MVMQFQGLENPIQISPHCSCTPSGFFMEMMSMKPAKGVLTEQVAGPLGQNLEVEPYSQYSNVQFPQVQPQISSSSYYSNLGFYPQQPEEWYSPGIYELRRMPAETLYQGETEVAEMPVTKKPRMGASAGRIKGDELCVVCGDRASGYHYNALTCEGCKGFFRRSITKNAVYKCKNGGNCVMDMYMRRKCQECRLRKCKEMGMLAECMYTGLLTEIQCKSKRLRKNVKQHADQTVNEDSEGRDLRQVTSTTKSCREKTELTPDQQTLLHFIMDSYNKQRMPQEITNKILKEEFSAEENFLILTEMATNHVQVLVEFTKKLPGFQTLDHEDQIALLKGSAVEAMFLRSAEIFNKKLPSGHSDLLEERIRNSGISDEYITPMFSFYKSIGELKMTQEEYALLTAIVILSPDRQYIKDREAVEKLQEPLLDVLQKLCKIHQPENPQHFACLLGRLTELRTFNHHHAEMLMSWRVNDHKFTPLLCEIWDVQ

ClCC(Br)CBr (configuration not stated)
not listed: [16] | [17] | [18] | [19] | [20]
inactive: all other assays above

CCCN(CCCl)c1c([N+](=O)[O-])cc(C(F)(F)F)cc1[N+](=O)[O-]
not listed: [11] | [20]
inactive: all other assays above

Clc1cc(Cl)c(Cl)c(Cl)c1
not listed: [12] | [13] | [17] | [18]
inactive: all other assays above

CC(=O)NC1CCSC1=O (configuration not stated)
not listed: [6] | [17] | [18]
inactive: all other assays above

C=CC(=O)OC(C)(C)C
not listed: [15] | [17] | [18]
inactive: all other assays above

ClCCCCBr
not listed: [19]
inactive: all other assays above

CCC(Cl)CCl (configuration not stated)
not listed: [6] | [12] | [17] | [18]
inactive: all other assays above

CCOS(C)(=O)=O
not listed: [13]
inactive: all other assays above
